Test [1] is described as follows: antimalarial activity against Dd2 strain (AID 2302;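 active means growth inhibition above 50% at the single 2 µM test dose, taken to imply half-maximal potency below 2 µM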;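 further: 0% = DMSO untreated growth and 100% = chloroquine plus artemisinin killed control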). Conditions: P. falciparum Dd2 in RBCs, LDH growth readout, 72 h; at 2 µM; hits give high values.
A short description of test [2]: HepG2 cytotoxicity, primary screen, cytotoxicity control for P. falciparum antimalarial project, cell-based, ATP luminescence (AID 2303;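 active means inhibition above 50%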;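 further: 0% = DMSO wells and 100% = digitonin-killed cells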). As to conditions: HepG2 viability, 24-48 h, at 10 µM, hits give high values.
The target of test [3] is L-lactate dehydrogenase (Plasmodium falciparum (isolate CDC / Honduras)) (UniProt Q27743). The test is described as follows: PfLDH activity inhibition – cell lysate, 3D7 strain, counter-screen for P. falciparum growth inhibition project (AID 2304).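 Further: 0% = vehicle and 100% = reference inhibitor.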 Conditions: P. falciparum 3D7 crude extract, LDH APAD/NBT absorbance; at 2 µM; hits give high values. Background: A counterscreen serves to expose hits that act by an unwanted route or on another target.
Chain of L-lactate dehydrogenase (Plasmodium falciparum (isolate CDC / Honduras)) (Q27743 whole entry, looked up): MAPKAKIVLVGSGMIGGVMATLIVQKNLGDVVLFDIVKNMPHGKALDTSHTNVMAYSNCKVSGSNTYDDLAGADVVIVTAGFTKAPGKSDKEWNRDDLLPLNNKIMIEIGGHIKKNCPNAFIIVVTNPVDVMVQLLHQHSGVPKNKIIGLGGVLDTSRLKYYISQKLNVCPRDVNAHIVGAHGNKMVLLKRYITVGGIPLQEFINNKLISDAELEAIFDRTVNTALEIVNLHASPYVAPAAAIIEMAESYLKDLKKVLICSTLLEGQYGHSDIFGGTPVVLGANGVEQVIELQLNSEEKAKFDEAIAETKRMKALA

A short description of test [4]: inhibition of 3D7 malaria parasite growth – strain 3D7 (AID 2306).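 Further: 0% = DMSO wells and 100% = chloroquine plus artemisinin control wells.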 As to conditions: P. falciparum 3D7 erythrocytic growth, LDH absorbance, 72 h; at 2 µM; hits give high values.
In test [5] the target is Calcium-dependent protein kinase 1 (Plasmodium falciparum (isolate 3D7)) (UniProt P62344). Kind of test: PfCDPK1 kinase inhibitors, biochemical, TCAMS library (AID 1159585; cut-off not given, nearly all actives have IC50 up to about 0.98 µM;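 further: inhibitors leave more ATP so luminescence rises with inhibition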). As to conditions: recombinant PfCDPK1, Kinase-Glo ATP depletion luminescence. A general note: Kinase-Glo measures the ATP left after a reaction by luminescence.
Chain of Calcium-dependent protein kinase 1 (Plasmodium falciparum (isolate 3D7)) (P62344 whole entry, looked up): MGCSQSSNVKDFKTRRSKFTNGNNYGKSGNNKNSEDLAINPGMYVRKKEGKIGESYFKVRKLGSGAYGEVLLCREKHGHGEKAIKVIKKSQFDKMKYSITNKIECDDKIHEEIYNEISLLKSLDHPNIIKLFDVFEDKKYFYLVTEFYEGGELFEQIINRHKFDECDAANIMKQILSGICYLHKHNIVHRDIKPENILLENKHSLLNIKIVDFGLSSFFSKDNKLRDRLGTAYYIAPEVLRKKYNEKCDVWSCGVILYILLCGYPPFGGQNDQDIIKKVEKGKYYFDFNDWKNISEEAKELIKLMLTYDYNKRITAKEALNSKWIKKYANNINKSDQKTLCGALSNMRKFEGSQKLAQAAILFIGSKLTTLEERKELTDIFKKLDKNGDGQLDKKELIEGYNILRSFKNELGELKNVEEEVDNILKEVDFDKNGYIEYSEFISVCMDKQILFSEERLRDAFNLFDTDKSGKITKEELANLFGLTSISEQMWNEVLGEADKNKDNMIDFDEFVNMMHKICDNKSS
For test [6], the target named is Plasmodium falciparum protein kinase 6 (PK6, PF3D7_1337100) (UniProt Q8IDW1). The test is described as follows: PfPK6 kinase inhibitors, biochemical, TCAMS library (AID 1159586). Conditions: recombinant PfPK6, Kinase-Glo ATP depletion luminescence.
Chain of Plasmodium falciparum protein kinase 6 (PK6, PF3D7_1337100) (Q8IDW1 1-305): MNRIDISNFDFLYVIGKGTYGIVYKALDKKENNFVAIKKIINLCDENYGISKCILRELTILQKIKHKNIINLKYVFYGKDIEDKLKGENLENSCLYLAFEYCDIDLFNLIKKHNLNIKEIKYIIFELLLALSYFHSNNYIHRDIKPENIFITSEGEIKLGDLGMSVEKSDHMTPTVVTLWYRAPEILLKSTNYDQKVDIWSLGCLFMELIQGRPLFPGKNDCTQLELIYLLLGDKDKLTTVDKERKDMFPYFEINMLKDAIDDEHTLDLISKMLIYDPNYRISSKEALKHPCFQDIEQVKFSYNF
Test [7] concerns the target Protein kinase 7 (PK7), Plasmodium falciparum 3D7 (PF3D7_0213400) (UniProt Q7YTF7). Kind of test: inhibition of Plasmodium PK7 catalytic activity – biochemical, TCAMS antimalarial set, Kinase-Glo luminescence (AID 1159587). As to conditions: recombinant PfPK7, Kinase-Glo ATP depletion luminescence.
Test [8] deals with Calcium-dependent protein kinase 4 (Plasmodium falciparum (isolate 3D7)) (UniProt Q8IBS5). The test is described as follows: PfCDPK4 kinase inhibitors, biochemical, TCAMS library (AID 1159588; cut-off not given, nearly all actives have IC50 up to about 0.91 µM). Conditions: recombinant PfCDPK4, Kinase-Glo ATP depletion luminescence.
Chain of Calcium-dependent protein kinase 4 (Plasmodium falciparum (isolate 3D7)) (Q8IBS5 whole entry, looked up): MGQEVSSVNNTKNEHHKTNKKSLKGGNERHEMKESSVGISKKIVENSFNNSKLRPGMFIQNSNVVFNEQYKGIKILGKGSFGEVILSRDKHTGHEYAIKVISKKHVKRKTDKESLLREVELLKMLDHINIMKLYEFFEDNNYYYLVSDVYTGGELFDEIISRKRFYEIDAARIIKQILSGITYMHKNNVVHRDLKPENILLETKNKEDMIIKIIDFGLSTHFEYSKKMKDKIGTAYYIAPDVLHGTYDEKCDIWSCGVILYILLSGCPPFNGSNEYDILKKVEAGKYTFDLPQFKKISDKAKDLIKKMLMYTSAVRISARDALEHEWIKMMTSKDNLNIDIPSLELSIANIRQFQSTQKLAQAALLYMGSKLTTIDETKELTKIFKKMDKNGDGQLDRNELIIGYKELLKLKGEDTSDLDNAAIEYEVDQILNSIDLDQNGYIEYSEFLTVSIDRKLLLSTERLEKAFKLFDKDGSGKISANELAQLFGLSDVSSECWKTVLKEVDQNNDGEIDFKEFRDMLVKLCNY

Values without a mark were called inactive. For some assays here: Potency and affinity values are given separately. The source made the active and inactive calls. Unless noted, how the calls were made is not given here.

Chain of Protein kinase 7 (PK7), Plasmodium falciparum 3D7 (PF3D7_0213400) (Q7YTF7 1-343): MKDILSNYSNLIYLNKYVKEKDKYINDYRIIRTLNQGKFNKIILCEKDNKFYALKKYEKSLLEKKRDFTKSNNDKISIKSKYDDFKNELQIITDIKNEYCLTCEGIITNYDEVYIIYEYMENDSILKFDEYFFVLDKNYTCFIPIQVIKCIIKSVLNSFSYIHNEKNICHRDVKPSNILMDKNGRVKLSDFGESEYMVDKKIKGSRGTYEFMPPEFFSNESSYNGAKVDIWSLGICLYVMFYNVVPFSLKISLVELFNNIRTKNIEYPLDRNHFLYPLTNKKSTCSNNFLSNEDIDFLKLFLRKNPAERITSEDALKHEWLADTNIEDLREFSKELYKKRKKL

Turning to `Cc1cc(N2CCCC2)nc(Nc2ccc(NC(=O)COc3ccccc3)cc2)n1`, the growth inhibition is 86% (active) in test [1] and 101% (active) in test [4]. The inhibition is 43% in test [2] and 4% in test [3]. For the same compound, the outcome in test [5], in test [6], in test [7] and in test [8] was inactive.

In the case of `O=c1cc(NCCC(CNCc2cc3ccccc3o2)NCc2cc(Br)cc(Br)c2)[nH]c2ccccc12` (configuration not stated), the growth inhibition is 94% (active) in test [1] and 100% (active) in test [4]. Also, the inhibition in test [2] was 6%; in test [3], 2%. Also, the outcome in test [5], in test [6], in test [7] and in test [8] was inactive.

With `N#Cc1ccc(CN2CCC(NC(=O)c3ccc(-c4nnc(-c5cccc6ccccc56)o4)cc3)CC2)cc1`, the growth inhibition is 14% in test [1] and 98% (active) in test [4]. The inhibition in test [2] was 37%; in test [3], -2%. Further, the result in test [5], in test [6], in test [7] and in test [8] was inactive.

Take `Cc1ccc2[nH]cc(/C=C/C(=O)NC3CCC(CCN4CCc5ccc(C#N)cc5CC4)CC3)c2c1` (configuration not stated): the growth inhibition in test [1] is 49%; in test [4], 93% (active). The inhibition was 11% in test [2] and -4% in test [3]. The result in test [5], in test [6], in test [7] and in test [8] was inactive.

Turning to `COc1cc2nc(N3CCC(CNC(=O)c4cccc5cc[nH]c45)CC3)nc(N)c2cc1OC`, the growth inhibition in test [1] is 24%; in test [4], 98% (active). Moreover, the figures for the inhibition in test [2] and in test [3] were 33% and -3%, respectively. In addition, the outcome in test [5], in test [6], in test [7] and in test [8] was inactive.

As to `CCN1CCN(CCNc2c3ccccc3nc3ccccc23)CC1`, the growth inhibition in test [1] is 8%; in test [4], 93% (active). The inhibition in test [2] was 45%; in test [3] it was 0%. Also, the result in test [5], in test [6], in test [7] and in test [8] was inactive.

Take `COc1ccccc1N1CCN(C(C(=O)NCc2ccc3c(c2)OCO3)c2ccc(C)cc2)CC1` (configuration not stated): the growth inhibition in test [1] is 81% (active); in test [4], 85% (active). For the same compound, the inhibition in test [2] is 1%; in test [3] it was 2%. Moreover, the result in test [5], in test [6], in test [7] and in test [8] was inactive.

Take `Nc1cccc(CNCc2cccc(-c3ccc(-c4nc5ccc(C(F)(F)F)cc5[nH]4)cc3)c2)c1`: the growth inhibition in test [1] is 98% (active); in test [4], 101% (active). Also, the inhibition was 6% in test [2] and 1% in test [3]. Further, the result in test [5], in test [6], in test [7] and in test [8] was inactive.

In the case of `Cc1cccc2[nH]c(-c3ccc(-c4cccc(C(=O)NCCN5CCCC5)c4)s3)nc12`, the values for the growth inhibition in test [1] and in test [4] were 2% and 94% (active), respectively. The inhibition in test [2] is 22%; in test [3], 4%. Besides, the result in test [5], in test [6], in test [7] and in test [8] was inactive.

On to `O=C(NCCCCN1CCC(c2ccc([N+](=O)[O-])cc2)CC1)c1ccc(NC(=O)c2ccc(Cl)cc2)cc1`, for which the growth inhibition is 55% (active) in test [1] and 100% (active) in test [4]. Further, the inhibition is 15% in test [2] and 2% in test [3]. In addition, the outcome in test [5], in test [6], in test [7] and in test [8] was inactive.

In the case of `O=C1CCCN1CCCNCc1cccc(-c2cccc(-c3nc4ccc(C(F)(F)F)cc4[nH]3)c2)c1`, the figures for the growth inhibition in test [1] and in test [4] were 90% (active) and 101% (active), respectively. For the same compound, the results for the inhibition in test [2] and in test [3] were 28% and -3%, respectively. Moreover, the outcome in test [5], in test [6], in test [7] and in test [8] was inactive.

On to `Clc1cccc(C23N=C(Nc4nc5ccccc5[nH]4)NC2(c2ccccc2)NC(Nc2nc4ccccc4[nH]2)=N3)c1` (configuration not stated), for which the values for the growth inhibition in test [1] and in test [4] were 88% (active) and 85% (active), respectively. Also, the inhibition in test [2] and in test [3] was -3% throughout. Further, the result in test [5], in test [6], in test [7] and in test [8] was inactive.

As for `CCCc1cc(Cc2cnc(N)nc2N)cc(CC)c1O`, the values for the growth inhibition in test [1] and in test [4] were -3% and 87% (active), respectively. The results for the inhibition in test [2] and in test [3] were 56% (active) and -3%, respectively. The outcome in test [5], in test [6], in test [7] and in test [8] was inactive.

Turning to `CCCCCCn1c(Sc2ccc(C#N)c([N+](=O)[O-])c2)nnc1-c1cc(OC)cc(OC)c1`, the growth inhibition in test [1] was 41%; in test [4] it was 95% (active). For the same compound, the figures for the inhibition in test [2] and in test [3] were 35% and -5%, respectively. The outcome in test [5], in test [6], in test [7] and in test [8] was inactive.

With `Cc1ccc2c(NN=CC=Cc3ccccc3)cc(C)nc2c1`, the growth inhibition is 13% in test [1] and 92% (active) in test [4]. Also, the inhibition was 3% in test [2] and 6% in test [3]. The result in test [5], in test [6], in test [7] and in test [8] was inactive.

Take `Cc1cc(CN2C(=O)C(c3ccccc3)(c3ccccc3)N=C2N)c(C(F)(F)F)o1`: the growth inhibition in test [1] is 84% (active); in test [4], 97% (active). Also, the inhibition in test [2] was 11%; in test [3], 4%. The outcome in test [5], in test [6], in test [7] and in test [8] was inactive.

For `Cc1cccc2[nH]c(-c3cccc(-c4ccc(NC(=O)CN5CCN(C)CC5)cc4)c3)nc12`, the growth inhibition in test [1] was 99% (active); in test [4] it was 101% (active). Besides, the inhibition is 45% in test [2] and -8% in test [3]. For the same compound, the result in test [5], in test [6], in test [7] and in test [8] was inactive.

In the case of `S=C(NCCN1CCOCC1)Nc1ccccc1`, the growth inhibition in test [1] was 1%; in test [4], 94% (active). The inhibition was 3% in test [2] and 1% in test [3]. Moreover, the result in test [5], in test [6], in test [7] and in test [8] was inactive.

Turning to `CCCCCCCN1CC[C@H](NC(=O)Nc2ccnc3ccc(OC)cc23)[C@H](CO)C1`, the growth inhibition was 69% (active) in test [1] and 94% (active) in test [4]. Also, the inhibition in test [2] was 23%; in test [3], -3%. Also, the result in test [5], in test [6], in test [7] and in test [8] was inactive.

Broadly, the inhibition is the relative decrease from the control value, in per cent.

For the origin of these results see PubChem BioAssay.
